Results taken from PubChem BioAssay (Tox21).
Records with an inconclusive call do not appear. Calls of active or inactive are those of the source. Unless noted, calls come from the whole dose curve. Where a SMILES comes first, the peptide text is derived from it. [ ]: non-standard residue; d: D form. pGlu = O=C1CC[C@@H](C(=O)O)N1

How the values were obtained:
[1] = qHTS assay to identify small molecule agonists of the peroxisome proliferator-activated receptor delta (PPARd) signaling pathway - cell viability counter screen (AID 743211; active = well fitted curve in the direction sought with a large enough effect in the repeat runs; an effect the other way counts as inactive or inconclusive; note: nearly all actives have a fitted effect of over 55% in size)
Summary of the method: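 Viability of GeneBLAzer PPARd UAS-bla HEK293H cells was assessed after 17 h compound incubation at 37C, using CellTiter-Glo reagent added after the reporter read and luminescence recorded 30 min later.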

[2] = target: Peroxisome proliferator-activated receptor delta (Homo sapiens) (UniProt Q03181); assay: qHTS assay to identify small molecule agonists of the peroxisome proliferator-activated receptor delta (PPARd) signaling pathway (AID 743212)
Sequence of Peroxisome proliferator-activated receptor delta (Homo sapiens) (Q03181 whole entry, looked up): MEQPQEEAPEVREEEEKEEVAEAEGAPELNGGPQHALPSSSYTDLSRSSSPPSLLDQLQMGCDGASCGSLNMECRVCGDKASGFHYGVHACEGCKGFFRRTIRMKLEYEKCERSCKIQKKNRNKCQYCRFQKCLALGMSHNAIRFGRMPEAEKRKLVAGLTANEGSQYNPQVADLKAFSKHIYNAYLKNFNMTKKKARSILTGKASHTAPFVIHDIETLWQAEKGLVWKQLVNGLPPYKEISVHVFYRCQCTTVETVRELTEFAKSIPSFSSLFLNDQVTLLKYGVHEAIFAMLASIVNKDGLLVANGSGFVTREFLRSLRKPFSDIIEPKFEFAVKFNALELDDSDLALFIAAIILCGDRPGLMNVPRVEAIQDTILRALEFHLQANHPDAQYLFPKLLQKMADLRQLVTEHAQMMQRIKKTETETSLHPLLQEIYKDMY
Summary of the method: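 Tox21 library screened in GeneBLAzer PPARd UAS-bla HEK293H cells. After compound treatment at 37 C, a FRET-based beta-lactamase substrate was applied for 2 h and fluorescence recorded.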

[3] = qHTS assay to identify small molecule antagonists of the peroxisome proliferator-activated receptor delta (PPARd) signaling pathway - cell viability counter screen (AID 743213; active = well fitted curve in the direction sought with a large enough effect in the repeat runs; an effect the other way counts as inactive or inconclusive; note: nearly all actives have a fitted effect of over 50% in size)
Summary of the method: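 HEK293H cells with the PPARd UAS-bla reporter, co-treated 17 h at 37 C with compounds and L165041 (300 nM final), were lysed with CellTiter-Glo. Luminescence indicated viable cell content.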

[4] = target: Peroxisome proliferator-activated receptor delta (Homo sapiens) (UniProt Q03181); assay: qHTS assay to identify small molecule antagonists of the peroxisome proliferator-activated receptor delta (PPARd) signaling pathway (AID 743215; active = well fitted inhibition curve with a large enough effect in the signal ratio in the repeat runs, not every such curve was filed as active; the % refers to the signal ratio;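 note: cells stimulated with agonist L165041 at 300 nM final during compound exposure; series mostly up to about 62 µM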)
Summary of the method: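 Screen format: qHTS, antagonist mode. HEK293H PPARd-bla cells received compound and 300 nM L165041 (final), 17 h, 37 C. Beta-lactamase detected via FRET substrate fluorescence, 2 h, room temperature.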

[5] = qHTS assay to identify small molecule antagonists of the farnesoid-X-receptor (FXR) signaling pathway - cell viability counter screen (AID 743221; active = well fitted cell-killing curve with a large enough effect in the repeat runs, not every such curve was filed as active; note: nearly all actives have a fitted effect of over 50% in size)
Summary of the method: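 Quantitative HTS of the Tox21 10K library run in parallel with the beta-lactamase reporter read. HEK 293T cells carrying a UAS-driven bla reporter got compound and 50 uM CDCA (final) for 16 h; ATP-based luminescence followed.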

[6] = target: Vitamin D3 receptor (Homo sapiens) (UniProt P11473); assay: qHTS assay to identify small molecule agonists of the vitamin D receptor (VDR) signaling pathway (AID 743222)
Sequence of Vitamin D3 receptor (Homo sapiens) (P11473 whole entry, looked up): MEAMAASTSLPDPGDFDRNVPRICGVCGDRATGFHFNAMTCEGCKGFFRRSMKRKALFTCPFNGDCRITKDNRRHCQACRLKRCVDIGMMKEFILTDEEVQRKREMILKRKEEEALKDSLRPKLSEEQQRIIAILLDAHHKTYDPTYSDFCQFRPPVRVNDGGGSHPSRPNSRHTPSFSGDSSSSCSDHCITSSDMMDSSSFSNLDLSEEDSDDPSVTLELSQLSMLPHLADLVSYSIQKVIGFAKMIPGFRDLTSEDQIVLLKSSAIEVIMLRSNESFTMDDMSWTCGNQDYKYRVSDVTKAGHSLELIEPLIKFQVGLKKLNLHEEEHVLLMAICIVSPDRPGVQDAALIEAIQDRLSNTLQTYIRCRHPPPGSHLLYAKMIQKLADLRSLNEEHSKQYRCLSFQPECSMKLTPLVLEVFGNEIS
Summary of the method: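 Using LiveBLAzer B/G FRET detection, agonism was scored in VDR-bla cells exposed overnight (16 h, 37C) to DMSO-dissolved compounds; substrate incubation was 2 h at room temperature.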

[7] = qHTS assay to identify small molecule antagonists of the vitamin D receptor (VDR) signaling pathway - cell viability counter screen (AID 743225; active = well fitted curve in the direction sought with a large enough effect in the repeat runs; an effect the other way counts as inactive or inconclusive; note: nearly all actives have a fitted effect of over 50% in size)
Summary of the method: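 Cells (VDR-UAS-bla HEK 293T) are plated, rested 4 h at 37C, dosed with compound and 3 nM final 1-alpha,25-dihydroxy vitamin D3, and incubated 16 h. Viability is taken from CellTiter-Glo luminescence in the reporter wells.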

[8] = qHTS assay to identify small molecule agonists of the NFkB signaling pathway - cell viability counter screen (AID 1159515); note: series mostly up to about 61 µM; nearly all actives have a fitted effect of over 55% in size
Summary of the method: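 Counter screen run alongside the NFkB-bla agonist assay: ME-180 reporter cells exposed to compounds for 5 hr, then lysed with CellTiter-Glo in the same wells. Luminescence, read after 30 min, reflects viable cells.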

[9] = qHTS assay to identify small molecule agonists of the endoplasmic reticulum stress response signaling pathway (AID 1159516; active = well fitted activation curve with a large enough effect in the signal ratio in the repeat runs, not every such curve was filed as active; the % refers to the signal ratio)
Summary of the method: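 For this screen, HeLa cells stably carrying beta-lactamase under the ER stress response element received test compounds, positive controls or DMSO for 5 hr at 37 C; B/G FRET substrate was then added and dual-wavelength emission recorded.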

[10] = qHTS assay to identify small molecule agonists of the endoplasmic reticulum stress response signaling pathway - cell viability counter screen (AID 1159517); note: series mostly up to about 61 µM; nearly all actives have a fitted effect of over 50% in size
Summary of the method: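 In parallel with the ESRE reporter read, cytotoxicity was scored by CellTiter-Glo luminescence (30 min, room temperature) on HeLa ESRE-bla cells dosed for 5 hr.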

[11] = qHTS assay to identify small molecule antagonists of the retinoid-related orphan receptor gamma (ROR-gamma) signaling pathway - cell viability counter screen (AID 1159520; active = well fitted curve in the direction sought with a large enough effect in the repeat runs; an effect the other way counts as inactive or inconclusive; note: nearly all actives have a fitted effect of over 50% in size)
Summary of the method: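 Tet-on ROR gamma CHO cells were given compounds for 2 hr, then doxycycline hyclate at 1 uM final, and incubated 16 hr at 37 C. Viability was measured as ATP content by CellTiter-Glo luminescence.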

[12] = target: Nuclear receptor ROR-gamma (Homo sapiens) (UniProt P51449); assay: qHTS assay to identify small molecule antagonists of the retinoid-related orphan receptor gamma (ROR-gamma) signaling pathway (AID 1159521; active = well fitted curve in the direction sought with a large enough effect in the repeat runs; an effect the other way counts as inactive or inconclusive)
Summary of the method: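 RORγ antagonism is scored from reduced reporter luminescence in Tet-on CHO cells. Induction used 1 uM final doxycycline hyclate for 16 h at 37 C, following a 2 h compound exposure.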

[13] = qHTS assay to identify small molecule agonists of the AP-1 signaling pathway - cell viability counter screen (AID 1159525); note: nearly all actives have a fitted effect of over 55% in size
Summary of the method: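 Same-well cytotoxicity counter screen of the Tox21 10K library in ME-180 cells. The readout is ATP-dependent luminescence after 5 h compound treatment. Data are normalised to DMSO and tetra n-octyl ammonium bromide controls.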

[14] = qHTS assay to identify small molecule agonists of the AP-1 signaling pathway (AID 1159526)
[15] = target: Retinoic acid receptor RXR-alpha (Homo sapiens) (UniProt P19793); assay: qHTS assay to identify small molecule agonists of the RXR signaling pathway (AID 1159527); note: nearly all actives have a fitted effect of over 35% in size
Sequence of Retinoic acid receptor RXR-alpha (Homo sapiens) (P19793 whole entry, looked up): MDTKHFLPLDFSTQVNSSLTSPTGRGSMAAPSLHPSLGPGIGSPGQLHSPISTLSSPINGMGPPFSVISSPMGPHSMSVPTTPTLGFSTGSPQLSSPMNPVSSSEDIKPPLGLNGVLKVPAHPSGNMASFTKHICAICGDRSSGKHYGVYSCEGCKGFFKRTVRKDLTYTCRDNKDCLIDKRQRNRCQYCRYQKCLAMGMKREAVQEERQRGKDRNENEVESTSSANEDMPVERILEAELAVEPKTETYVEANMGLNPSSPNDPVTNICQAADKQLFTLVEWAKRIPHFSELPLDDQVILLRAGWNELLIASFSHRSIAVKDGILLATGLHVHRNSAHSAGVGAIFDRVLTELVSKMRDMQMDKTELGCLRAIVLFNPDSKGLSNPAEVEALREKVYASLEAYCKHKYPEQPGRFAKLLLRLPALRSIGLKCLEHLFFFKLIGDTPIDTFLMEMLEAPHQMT
Summary of the method: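 qHTS of the Tox21 10K library in GeneBLAzer RXR-alpha HEK 293T cells carrying a beta-lactamase reporter […]; 16 hr treatment, 9-cis retinoic acid as agonist control, FRET read-out.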

[16] = qHTS assay to identify small molecule agonists of the farnesoid-X-receptor (FXR) signaling pathway - cell viability counter screen (AID 743218; active = well fitted curve in the direction sought with a large enough effect in the repeat runs; an effect the other way counts as inactive or inconclusive; note: nearly all actives have a fitted effect of over 45% in size)
Summary of the method: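 Same-well cytotoxicity check on FXR-UAS-bla HEK 293T cells: 5 h attachment, 16 h compound at 37 C, CellTiter-Glo luminescence read at room temperature after 30 min.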

[17] = qHTS assay to identify small molecule agonists of the vitamin D receptor (VDR) signaling pathway - cell viability counter screen (AID 743224; active = well fitted curve in the direction sought with a large enough effect in the repeat runs; an effect the other way counts as inactive or inconclusive)
Summary of the method: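 Counter screen for cytotoxicity: VDR-bla cells at 2,000 cells/well, 16 h compound exposure, then CellTiter-Glo luminescence after the beta-lactamase measurement.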

[18] = target: Bile acid receptor (Homo sapiens) (UniProt Q96RI1); assay: qHTS assay to identify small molecule antagonists of the farnesoid-X-receptor (FXR) signaling pathway (AID 743217; active = well fitted inhibition curve with a large enough effect in the signal ratio in the repeat runs, not every such curve was filed as active; the % refers to the signal ratio)
Sequence of Bile acid receptor (Homo sapiens) (Q96RI1 whole entry, looked up): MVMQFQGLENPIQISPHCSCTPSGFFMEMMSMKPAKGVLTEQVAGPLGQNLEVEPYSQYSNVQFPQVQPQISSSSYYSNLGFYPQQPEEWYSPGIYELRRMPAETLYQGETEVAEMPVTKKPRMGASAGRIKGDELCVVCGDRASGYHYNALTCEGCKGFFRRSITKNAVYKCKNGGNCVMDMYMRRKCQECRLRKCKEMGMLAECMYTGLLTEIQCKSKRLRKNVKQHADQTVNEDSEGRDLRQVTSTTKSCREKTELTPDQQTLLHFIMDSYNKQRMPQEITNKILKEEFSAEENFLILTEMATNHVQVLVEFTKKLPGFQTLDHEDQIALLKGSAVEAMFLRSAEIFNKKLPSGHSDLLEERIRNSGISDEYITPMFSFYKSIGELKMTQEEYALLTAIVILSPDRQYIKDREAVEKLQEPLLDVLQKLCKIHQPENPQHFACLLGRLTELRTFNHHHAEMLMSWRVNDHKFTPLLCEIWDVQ
Summary of the method: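 Quantitative HTS, beta-lactamase reporter format: FXR-UAS-bla HEK 293T cells co-treated 16 h at 37 °C with compounds and 50 uM final chenodeoxycholic acid, then read by B/G FRET fluorescence.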

[19] = target: Bile acid receptor (Homo sapiens) (UniProt Q96RI1); assay: qHTS assay to identify small molecule agonists of the farnesoid-X-receptor (FXR) signaling pathway (AID 743220; active = well fitted activation curve with a large enough effect in the signal ratio in the repeat runs, not every such curve was filed as active; the % refers to the signal ratio)
Summary of the method: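 FXR-UAS-bla HEK 293T cells carrying a UAS-driven beta-lactamase reporter were plated for 5 h at 37C/5% CO2, then exposed to DMSO-dissolved Tox21 10K compounds for 16 h at 37C. A LiveBLAzer B/G FRET substrate was loaded for 2 h at room temperature before fluorescence reading.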

[20] = target: Vitamin D3 receptor (Homo sapiens) (UniProt P11473); assay: qHTS assay to identify small molecule antagonists of the vitamin D receptor (VDR) signaling pathway (AID 743223; active = well fitted inhibition curve with a large enough effect in the signal ratio in the repeat runs, not every such curve was filed as active; the % refers to the signal ratio)
Summary of the method: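 Fluorescence from LiveBLAzer B/G FRET substrate, read after 2 h at room temperature, reflects beta-lactamase reporter activity in VDR-bla cells treated 16 h at 37C with compounds and agonist 1alpha,25-dihydroxyvitamin D3 (3 nM final).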

Measured: Potency

CCNC(=O)[C@@H]1CCCN1C(=O)[C@H](CCCN=C(N)N)NC(=O)[C@H](CC(C)C)NC(=O)CNC(=O)[C@H](Cc1ccc(O)cc1)NC(=O)[C@H](CO)NC(=O)[C@H](Cc1c[nH]c2ccccc12)NC(=O)[C@H](Cc1cnc[nH]1)NC(=O)[C@@H]1CCC(=O)N1 ([pGlu]HWSYGLRP-NHEt)
not listed: [16] | [17] | [18] | [19] | [20]
inactive: all other assays above

CCOC(=O)OC(C)OC1=C(C(=O)Nc2ccccn2)N(C)S(=O)(=O)c2ccccc21 (configuration not stated)
not listed: [6] | [18] | [19] | [20]
inactive: all other assays above

O=C1CCCCCCCCCCCCCCO1
not listed: [6] | [18] | [19] | [20]
inactive: all other assays above

CC(=O)c1ccc2ccccc2c1
not listed: [7] | [16] | [17]
inactive: all other assays above

CCCCCCCCCC[N+](C)(C)[O-]
not listed: [6] | [18] | [19] | [20]
inactive: all other assays above

N[C@@H](CCC(=O)O)C(=O)O
not listed: [17] | [18] | [19]
inactive: all other assays above

CCCCOCCOC(=O)CCCCCCCCC(=O)OCCOCCCC
not listed: [6] | [17] | [18] | [19] | [20]
inactive: all other assays above

CCCCCCC#CC(=O)OC
not listed: [6] | [16] | [17] | [18] | [19] | [20]
inactive: all other assays above

O=C(O)CC(C(=O)O)S(=O)(=O)O (configuration not stated)
not listed: [3] | [4] | [17] | [18] | [19] | [20]
inactive: all other assays above

CCCc1ncc(C[n+]2ccccc2C)c(N)n1
not listed: [2] | [3] | [4] | [20]
inactive: all other assays above

CC1OC1C1CCC2(C)OC2C1 (configuration not stated)
not listed: [2] | [3] | [4] | [6] | [7] | [18] | [19]
inactive: all other assays above

C=C(C)C(=O)OCCOCCOCCOCCOC(=O)C(=C)C
not listed: [2] | [3] | [4] | [16]
inactive: all other assays above

Cc1nc(C2CCCCC2)c(-c2ccc(S(N)(=O)=O)c(F)c2)o1
not listed: [2] | [4] | [17]
inactive: all other assays above

CCCCc1ccc2c(n1)[C@@H](c1ccc(OC)cc1C[C@H](C)C(=O)O)[C@H](C(=O)O)[C@H]2c1ccc2c(c1)OCO2
not listed: [2] | [3] | [4] | [6]
inactive: all other assays above

O=C(c1ccccc1)C1(O)CCCCC1
not listed: [3] | [7] | [16] | [17] | [18] | [19]
inactive: all other assays above

COc1c(N2CCNC(C)C2)c(F)cc2c(=O)c(C(=O)O)cn(C3CC3)c12 (configuration not stated)
not listed: [2] | [4] | [6] | [16] | [17] | [19] | [20]
inactive: all other assays above

CN(C)CCN(C)CCN(C)C
not listed: [3] | [4] | [6] | [7] | [17] | [18] | [19] | [20]
inactive: all other assays above
